Ten molecules from ChEMBL document CHEMBL3988442, “University of Dundee, Small-Polar-MMV Screening Library” (2021) can be followed below.

For some assays here: Potency and affinity values are given separately.

Parameters in all cases: scale not given: direction of the effect not stated beside the values
Experiment [1] deals with Protein translocase subunit SecA (Escherichia coli (strain K12)) (UniProt P10408). Put plainly: Assay to Identify E. coli SecA ATPase Inhibitors. The settings on record: 30 µM. It counts as functional.
The target in experiment [2] is T1, Ubiquitin-activating enzyme e1, putative (Leishmania donovani (strain BPK282A1)) (UniProt E9BSI1).
T1 sequence (whole entry): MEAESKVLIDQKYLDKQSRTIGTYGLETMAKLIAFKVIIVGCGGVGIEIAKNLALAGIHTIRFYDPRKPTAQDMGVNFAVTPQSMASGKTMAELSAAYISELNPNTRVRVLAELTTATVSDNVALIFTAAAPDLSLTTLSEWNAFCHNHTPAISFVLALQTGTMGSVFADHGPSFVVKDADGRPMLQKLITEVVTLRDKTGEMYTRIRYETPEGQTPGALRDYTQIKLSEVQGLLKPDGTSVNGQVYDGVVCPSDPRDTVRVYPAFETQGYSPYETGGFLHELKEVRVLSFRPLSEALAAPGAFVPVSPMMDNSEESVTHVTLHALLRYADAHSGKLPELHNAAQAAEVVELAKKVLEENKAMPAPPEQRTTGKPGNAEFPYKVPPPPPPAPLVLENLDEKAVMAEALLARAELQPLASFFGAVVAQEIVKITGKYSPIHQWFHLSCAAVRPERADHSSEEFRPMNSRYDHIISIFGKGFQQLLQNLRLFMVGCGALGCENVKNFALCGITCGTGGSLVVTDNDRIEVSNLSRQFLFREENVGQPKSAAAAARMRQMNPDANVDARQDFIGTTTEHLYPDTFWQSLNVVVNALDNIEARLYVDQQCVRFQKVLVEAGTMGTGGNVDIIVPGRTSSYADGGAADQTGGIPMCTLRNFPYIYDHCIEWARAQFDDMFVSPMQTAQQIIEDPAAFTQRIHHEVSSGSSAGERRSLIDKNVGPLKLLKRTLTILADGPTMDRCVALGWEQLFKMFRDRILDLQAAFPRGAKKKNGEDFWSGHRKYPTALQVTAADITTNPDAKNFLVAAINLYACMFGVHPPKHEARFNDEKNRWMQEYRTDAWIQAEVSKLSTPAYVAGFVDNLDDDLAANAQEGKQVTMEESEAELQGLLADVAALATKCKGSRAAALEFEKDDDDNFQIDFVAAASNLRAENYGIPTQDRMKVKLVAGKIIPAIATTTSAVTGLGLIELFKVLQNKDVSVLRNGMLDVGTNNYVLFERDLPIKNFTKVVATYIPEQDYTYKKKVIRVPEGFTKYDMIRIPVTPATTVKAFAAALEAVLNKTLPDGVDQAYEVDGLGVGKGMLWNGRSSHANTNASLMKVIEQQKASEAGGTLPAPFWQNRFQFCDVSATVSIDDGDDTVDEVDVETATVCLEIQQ
Description: Leishmania donovani Ubiquitin Activating Enzyme (LdE1). The conditions noted are these: 30 µM. It counts as functional.

In experiment [3] the target is AMP-activated protein kinase, AMPK (Homo sapiens) (UniProt P54646+O43741+P54619+Q9UGJ0+Q9Y478+Q13131+Q9UGI9). Description: AMP-dependent Kinase enzyme assay. An in vitro enzyme assay that detects ADP turnover that is directly proportional to AMPK activity. This uses naive AMPK that is activated during the assay with MK-8722. The settings on record: 30 µM. In kind it is functional.

Experiment [4] addresses Sialic acid-binding Ig-like lectin 9 (Homo sapiens) (UniProt Q9Y336). Description: Hs-Siglec9 ALPHAscreen SOP 20170721. The settings on record: 10 µM. For orientation: In Alpha technology, singlet oxygen from a donor bead excites a nearby acceptor bead.
In experiment [5] the test system is Trypanosoma cruzi. Put plainly: Trypanosoma cruzi phosphomannomutase and mannose-1-phosphate guanylyltransferase assay. In kind it is functional. The settings on record: 10 µM.
Experiment [6] has as its target T2, Arginase-2, mitochondrial (Homo sapiens) (UniProt P78540).
T2 sequence (whole entry): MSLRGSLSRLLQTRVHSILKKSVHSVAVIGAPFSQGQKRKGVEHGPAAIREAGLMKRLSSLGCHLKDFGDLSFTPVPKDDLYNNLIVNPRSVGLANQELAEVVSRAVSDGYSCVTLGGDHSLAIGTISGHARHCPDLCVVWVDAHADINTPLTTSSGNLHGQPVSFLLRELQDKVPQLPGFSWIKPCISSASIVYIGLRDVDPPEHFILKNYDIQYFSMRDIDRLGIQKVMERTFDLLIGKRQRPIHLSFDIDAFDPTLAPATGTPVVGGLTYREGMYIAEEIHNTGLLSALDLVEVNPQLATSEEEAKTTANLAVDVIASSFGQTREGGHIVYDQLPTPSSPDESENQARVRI
Description: in vitro enzyme assay to detect the production of urea directly proportional to the activity of Arginase II. Further: in the data most compounds retested in dose-response had high values. It counts as functional. The settings on record: 33.3 µM.

Experiment [7] addresses T3, Proteasome subunit beta (Trypanosoma cruzi) (UniProt O96673).
T3 sequence (whole entry): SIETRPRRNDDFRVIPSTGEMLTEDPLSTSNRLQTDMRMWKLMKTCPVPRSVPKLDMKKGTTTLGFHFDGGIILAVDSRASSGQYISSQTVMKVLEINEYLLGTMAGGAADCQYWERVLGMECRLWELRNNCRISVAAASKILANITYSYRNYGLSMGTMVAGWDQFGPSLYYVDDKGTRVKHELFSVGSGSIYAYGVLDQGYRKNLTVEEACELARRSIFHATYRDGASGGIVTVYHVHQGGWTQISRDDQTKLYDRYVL
Put plainly: Trypanosoma cruzi proteasome chymotrypsin-like activity (TcProtChymo) assay. Further: in the data most compounds retested in dose-response had high values. The conditions noted are these: 9.37 µM. In kind it is functional.

The species named for experiment [8] is Homo sapiens. Put plainly: To identify inhibition of the IFN signalling (Jak-Stat) pathway via expression of an eGFP reporter gene under the control of an IFN-stimulated response element (ISRE) containing MxA promoter. It counts as functional. The conditions noted are these: 30 µM. A general note: Reporter assays use an easily measured gene product as a stand-in for the process of interest.

The target in experiment [9] is T4, Tyrosyl-tRNA synthetase, putative (Trypanosoma cruzi (strain CL Brener)) (UniProt Q4DSP6).
T4 sequence (whole entry): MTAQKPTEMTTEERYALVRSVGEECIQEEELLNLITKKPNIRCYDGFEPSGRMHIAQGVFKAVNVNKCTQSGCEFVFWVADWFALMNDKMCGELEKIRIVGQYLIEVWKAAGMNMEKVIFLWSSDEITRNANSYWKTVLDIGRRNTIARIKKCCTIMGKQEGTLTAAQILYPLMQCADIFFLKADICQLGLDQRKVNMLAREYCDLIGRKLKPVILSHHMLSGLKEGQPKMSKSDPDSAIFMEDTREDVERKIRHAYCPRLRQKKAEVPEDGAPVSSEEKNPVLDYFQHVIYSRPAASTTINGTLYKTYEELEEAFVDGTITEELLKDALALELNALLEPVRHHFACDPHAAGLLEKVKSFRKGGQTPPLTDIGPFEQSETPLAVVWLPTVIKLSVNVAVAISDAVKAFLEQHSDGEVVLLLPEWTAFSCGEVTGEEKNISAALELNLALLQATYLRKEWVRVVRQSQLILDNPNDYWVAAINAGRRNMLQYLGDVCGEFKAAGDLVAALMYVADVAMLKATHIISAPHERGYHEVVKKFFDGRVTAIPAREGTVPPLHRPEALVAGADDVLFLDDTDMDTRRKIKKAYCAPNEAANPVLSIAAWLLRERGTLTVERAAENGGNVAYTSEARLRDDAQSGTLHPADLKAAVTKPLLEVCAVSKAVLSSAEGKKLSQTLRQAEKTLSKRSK
Description: Trypanosoma cruzi tyrosyl tRNA synthetase (TcYRS) _High Tyrosine SOP. Further: in the data most compounds retested in dose-response had high values. It counts as functional. The settings on record: 30 µM.

The target in experiment [10] is T4, Tyrosyl-tRNA synthetase, putative (Trypanosoma cruzi (strain CL Brener)). Description: Trypanosoma cruzi tyrosyl tRNA synthetase (TcYRS) SOP. It counts as functional. The conditions noted are these: 30 µM.
For experiment [11], the target named is Chromo domain-containing protein 1 (Saccharomyces cerevisiae (strain ATCC 204508 / S288c) (Baker's yeast)) (UniProt P32657). Description: ScCHD-1 Enzyme Inhibition Assay. Further: in the data most compounds retested in dose-response had high values. The settings on record: 30 µM. In kind it is functional.
Sequence of Chromo domain-containing protein 1 (Saccharomyces cerevisiae (strain ATCC 204508 / S288c) (Baker's yeast)) (P32657 whole entry, the tested form may be a part): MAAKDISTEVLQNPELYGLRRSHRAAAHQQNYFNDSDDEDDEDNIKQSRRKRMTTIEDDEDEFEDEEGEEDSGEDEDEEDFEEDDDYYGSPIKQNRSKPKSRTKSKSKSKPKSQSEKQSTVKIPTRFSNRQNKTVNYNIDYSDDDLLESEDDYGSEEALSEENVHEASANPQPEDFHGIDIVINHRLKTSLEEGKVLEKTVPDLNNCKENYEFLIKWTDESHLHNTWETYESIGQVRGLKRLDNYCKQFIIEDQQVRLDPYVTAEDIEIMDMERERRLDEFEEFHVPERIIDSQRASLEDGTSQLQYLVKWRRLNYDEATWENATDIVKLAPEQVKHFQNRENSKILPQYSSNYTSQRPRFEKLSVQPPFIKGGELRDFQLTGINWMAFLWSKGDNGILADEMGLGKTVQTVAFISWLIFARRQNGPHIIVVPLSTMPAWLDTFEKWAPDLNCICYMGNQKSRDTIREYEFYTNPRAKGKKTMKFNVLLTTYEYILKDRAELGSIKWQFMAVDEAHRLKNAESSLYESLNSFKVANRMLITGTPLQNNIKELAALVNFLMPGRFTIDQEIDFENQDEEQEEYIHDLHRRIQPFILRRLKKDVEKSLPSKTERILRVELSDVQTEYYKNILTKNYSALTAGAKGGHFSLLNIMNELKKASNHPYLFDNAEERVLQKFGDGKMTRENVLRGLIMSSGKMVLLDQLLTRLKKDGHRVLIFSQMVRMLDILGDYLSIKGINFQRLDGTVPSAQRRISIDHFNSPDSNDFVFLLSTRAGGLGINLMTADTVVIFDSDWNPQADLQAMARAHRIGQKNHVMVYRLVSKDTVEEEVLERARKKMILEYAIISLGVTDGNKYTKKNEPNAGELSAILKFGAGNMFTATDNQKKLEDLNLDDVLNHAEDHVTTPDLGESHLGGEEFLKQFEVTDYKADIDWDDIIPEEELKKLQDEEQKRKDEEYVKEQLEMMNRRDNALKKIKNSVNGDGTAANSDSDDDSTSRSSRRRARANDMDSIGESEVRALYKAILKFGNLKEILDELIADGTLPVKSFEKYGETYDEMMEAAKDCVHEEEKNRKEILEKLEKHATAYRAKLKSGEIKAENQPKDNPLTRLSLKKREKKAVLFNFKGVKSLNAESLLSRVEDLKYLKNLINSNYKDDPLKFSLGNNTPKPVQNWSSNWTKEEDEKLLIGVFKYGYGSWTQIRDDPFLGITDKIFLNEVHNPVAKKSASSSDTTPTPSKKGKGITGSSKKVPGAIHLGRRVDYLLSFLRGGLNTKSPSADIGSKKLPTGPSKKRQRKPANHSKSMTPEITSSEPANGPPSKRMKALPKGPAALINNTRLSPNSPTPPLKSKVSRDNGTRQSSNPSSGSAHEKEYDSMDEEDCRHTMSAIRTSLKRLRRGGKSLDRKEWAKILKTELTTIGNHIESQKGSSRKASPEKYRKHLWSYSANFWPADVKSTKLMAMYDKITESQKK

Sequence of Protein translocase subunit SecA (Escherichia coli (strain K12)) (P10408 whole entry): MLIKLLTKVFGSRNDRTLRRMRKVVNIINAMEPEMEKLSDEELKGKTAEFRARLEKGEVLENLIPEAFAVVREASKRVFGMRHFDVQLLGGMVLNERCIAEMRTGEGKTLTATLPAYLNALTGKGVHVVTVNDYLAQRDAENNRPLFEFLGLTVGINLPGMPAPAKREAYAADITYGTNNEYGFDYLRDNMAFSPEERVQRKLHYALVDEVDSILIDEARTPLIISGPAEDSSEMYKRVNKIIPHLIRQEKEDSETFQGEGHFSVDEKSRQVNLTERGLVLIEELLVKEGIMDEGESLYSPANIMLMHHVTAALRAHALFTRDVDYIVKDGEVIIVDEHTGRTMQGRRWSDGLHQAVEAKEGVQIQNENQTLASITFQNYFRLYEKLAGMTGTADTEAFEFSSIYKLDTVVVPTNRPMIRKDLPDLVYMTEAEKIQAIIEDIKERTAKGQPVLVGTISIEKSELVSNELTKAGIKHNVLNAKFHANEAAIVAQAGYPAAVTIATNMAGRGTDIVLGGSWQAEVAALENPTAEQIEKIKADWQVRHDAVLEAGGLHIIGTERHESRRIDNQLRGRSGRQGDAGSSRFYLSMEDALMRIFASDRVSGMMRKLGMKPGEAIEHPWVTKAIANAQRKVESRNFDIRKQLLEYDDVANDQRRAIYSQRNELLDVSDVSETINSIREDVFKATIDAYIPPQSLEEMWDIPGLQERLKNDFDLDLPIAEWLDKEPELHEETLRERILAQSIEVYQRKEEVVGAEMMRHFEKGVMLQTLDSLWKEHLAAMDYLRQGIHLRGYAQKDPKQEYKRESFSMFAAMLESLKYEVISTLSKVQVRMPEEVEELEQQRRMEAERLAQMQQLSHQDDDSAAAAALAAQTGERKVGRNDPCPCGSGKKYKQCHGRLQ
Sequence of Sialic acid-binding Ig-like lectin 9 (Homo sapiens) (Q9Y336 whole entry): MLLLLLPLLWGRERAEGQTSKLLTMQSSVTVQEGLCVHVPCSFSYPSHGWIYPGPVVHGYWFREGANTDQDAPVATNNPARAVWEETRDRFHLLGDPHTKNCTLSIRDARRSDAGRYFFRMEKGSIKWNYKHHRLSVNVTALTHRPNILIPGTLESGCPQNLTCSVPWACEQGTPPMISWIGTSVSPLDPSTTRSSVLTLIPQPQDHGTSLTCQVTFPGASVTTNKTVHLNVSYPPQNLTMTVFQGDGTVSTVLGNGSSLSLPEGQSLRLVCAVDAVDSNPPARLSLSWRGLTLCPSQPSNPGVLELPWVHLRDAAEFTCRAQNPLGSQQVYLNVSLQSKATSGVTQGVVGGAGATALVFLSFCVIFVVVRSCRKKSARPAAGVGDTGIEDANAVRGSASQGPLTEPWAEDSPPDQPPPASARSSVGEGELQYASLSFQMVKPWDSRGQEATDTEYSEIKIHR

With `CC(NC(=O)NCC1(c2ccccc2)CCC1)c1nncn1C` (stereo not given), the Percent Effect was -3.15% in experiment [1]; 13.2% in experiment [2]; -7.01% in experiment [3]; -5.58% in experiment [4]; -5.7% in experiment [5]; 8.63% in experiment [6]. In addition, the Percent Effect in experiment [7] was 5.67%; in experiment [8] it was -2.94%; in experiment [9], 5.42%; in [10], 16.1%; in experiment [11] it was -6.58%.
Take `CCC(C)N(C)S(=O)(=O)c1ccc(CCNC(C)=O)s1` (stereo not given): the Percent Effect in experiment [1] was -1.87%; in [2], -4.17%; in experiment [3], -4.26%; in [4], -5.04%; in experiment [5], -2.62%; in experiment [6], 0.442%. Further, the Percent Effect was 8.77% in [7]; 10.4% in [8]; -3.16% in [9]; -5.13% in [10]; 5.31% in experiment [11].
As to `COc1ncnc2c1CCN(c1cc(C(F)(F)F)ncn1)CC2`, the Percent Effect in experiment [1] is -3.48%; in [2] it was 8%; in experiment [3] it was 4.03%; in experiment [4], -3.21%; in [5] it was -6.56%; in [6] it was -57.5%. The Percent Effect was 6.67% in experiment [7]; 20.9% in experiment [8]; -1.04% in experiment [9]; 7.5% in experiment [10]; -7.82% in experiment [11].
Turning to `COc1ccccc1CC(=O)N1CCC(NCc2cccnc2)CC1`, the Percent Effect in experiment [1] is -3.89%; in [2], 16.2%; in [3], -2.91%; in experiment [4], -2.63%; in experiment [5] it was -9.01%; in experiment [6] it was -0.924%. For the same molecule, the Percent Effect in experiment [7] was 7.18%; in experiment [8] it was 3.6%; in [9], 3.96%; in experiment [10], 3.66%; in experiment [11], -3.87%.
For the molecule `CCNC(=O)CCc1c(C)nc2cc(O)nn2c1C`, the Percent Effect in [1] is -0.575%; in [2], 15.6%; in [3] it was -428%; in experiment [4], 4.55%; in [5] it was 5.43%; in experiment [6], 4.63%. Besides, the Percent Effect in experiment [7] is 16.9%; in experiment [8] it was 23.5%; in experiment [9], 2.91%; in [10] it was 12.2%; in experiment [11], -8.86%.
`Cn1cc(CN2CCOC3(CCCN(C(=O)c4ccco4)C3)C2)cn1` (stereo not given): the Percent Effect in [1] is -4.16%; in experiment [2] it was 13%; in experiment [3], -1.39%; in experiment [4] it was 4.5%; in [5], 8.95%; in [6], -8.28%. Besides, the Percent Effect is 5.49% in experiment [7]; 1.45% in experiment [8]; 3.23% in [9]; 8.64% in experiment [10]; -6.46% in experiment [11].
On to `O=S(=O)(NC1=NCN(CCc2cccs2)CN1)c1ccccc1`, for which the Percent Effect is -3.47% in [1]; 9.33% in experiment [2]; 1.7% in experiment [3]; 2.24% in [4]; 6.29% in experiment [5]; -11.1% in experiment [6]. The Percent Effect in [7] is 18.3%; in [8] it was 19.6%; in experiment [9], 5.29%; in experiment [10] it was 12.8%; in [11] it was -7.27%.
`Cc1ccc(CNC(=O)NCCCn2nc3ccccn3c2=O)s1`: the Percent Effect in experiment [1] was -7.23%; in [2] it was 16.2%; in [3], -11%; in experiment [4] it was 15.3%; in experiment [5], 6.89%; in [6], -18.8%. Besides, the Percent Effect was 5.95% in experiment [7]; 7.36% in [8]; 6.4% in [9]; -70.4% in [10]; -16.6% in [11].
With `CN(C)Cc1cc(=O)n2c(n1)CN(C(=O)Cc1ccsc1)CCC2`, the Percent Effect is 0.204% in [1]; 2.6% in [2]; 0.0483% in [3]; -0.795% in experiment [4]; 0.492% in experiment [5]; 1.38% in experiment [6]. The Percent Effect in experiment [7] was 6.49%; in [8] it was -22.4%; in [9], 1.07%; in experiment [10], 1.24%; in experiment [11] it was -2.76%.
`O=C(NCCn1ccc(-c2ccncc2)n1)c1ccncc1`: the Percent Effect in experiment [1] was -1.85%; in experiment [2], 5.48%; in experiment [3] it was -0.372%; in experiment [4] it was 8.72%; in experiment [5], 1.57%; in experiment [6], -0.455%. Moreover, the Percent Effect was 9.58% in [7]; 2.43% in experiment [8]; 2.15% in [9]; 2.5% in [10]; -2.37% in experiment [11].
